Laboratory results from PubChem BioAssay.
“And” between values parts separate entries of the source, which are not always exact repeats. Equal entries are not always repeated. For some of these results: Potency and affinity values are given separately. The source made the active and inactive calls.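 How the source made its calls, unless noted: active means thallium flux through the channel raised or lowered by more than 3 SD from vehicle-only wells, actives on both sides; inactive means the rest.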

Key:
[1] = tested on: F380Y; assay: modulators of BK channel variants, profiling panel, selectivity assay, cell-based, U2OS BacMam, thallium flux, beta subunits (AID 1259406); conditions: at 30 µM;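 further: initial slope of Thallos dye fluorescence rise after thallium is added; log ratio against the mean of 0.3% DMSO vehicle wells on the same plate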
[2] = tested on: F380Y/beta1; assay: as above; conditions: at 30 µM
[3] = tested on: F380Y/beta2Delta; assay: as above; conditions: at 30 µM
[4] = tested on: F380Y/beta4; assay: as above; conditions: at 30 µM
[5] = molecular target: Calcium-activated potassium channel subunit alpha-1 (Homo sapiens) + Leucine-rich repeat-containing protein 26 (Homo sapiens) (UniProt Q12791+Q2I0M4); assay: as above; conditions: F380Y/Slo1WT/gamma1, at 30 µM
Calcium-activated potassium channel subunit alpha-1 (Homo sapiens) + Leucine-rich repeat-containing protein 26 (Homo sapiens), sequence (Q2I0M4 whole entry, looked up, one chain of several): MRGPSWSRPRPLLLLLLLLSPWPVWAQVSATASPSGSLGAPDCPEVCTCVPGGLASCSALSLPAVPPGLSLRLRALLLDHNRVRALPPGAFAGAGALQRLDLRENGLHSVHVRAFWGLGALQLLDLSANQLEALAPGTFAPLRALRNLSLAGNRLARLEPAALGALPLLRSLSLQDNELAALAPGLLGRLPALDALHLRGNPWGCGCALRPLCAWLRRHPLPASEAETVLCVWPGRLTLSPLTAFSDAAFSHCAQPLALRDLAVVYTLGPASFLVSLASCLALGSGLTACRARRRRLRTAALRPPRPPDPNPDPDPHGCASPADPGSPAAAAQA

[6] = tested on: R275C; assay: as above; conditions: at 30 µM
[7] = tested on: R275C/beta1; assay: as above; conditions: at 30 µM
[8] = tested on: R275C/beta2Delta; assay: as above; conditions: at 30 µM
[9] = tested on: R275C/beta4; assay: as above; conditions: at 30 µM
[10] = tested on: R275C/Slo1WT/beta2; assay: as above; conditions: at 30 µM
[11] = molecular target: Calcium-dependent protein kinase 1 (Plasmodium falciparum (isolate 3D7)) (UniProt P62344); assay: PfCDPK1 kinase inhibitors, biochemical, TCAMS library (AID 1159585; cut-off not given, nearly all actives have IC50 up to about 0.98 µM;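 further: inhibitors leave more ATP so luminescence rises with inhibition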); conditions: recombinant PfCDPK1, Kinase-Glo ATP depletion luminescence
Calcium-dependent protein kinase 1 (Plasmodium falciparum (isolate 3D7)), sequence (P62344 whole entry, looked up): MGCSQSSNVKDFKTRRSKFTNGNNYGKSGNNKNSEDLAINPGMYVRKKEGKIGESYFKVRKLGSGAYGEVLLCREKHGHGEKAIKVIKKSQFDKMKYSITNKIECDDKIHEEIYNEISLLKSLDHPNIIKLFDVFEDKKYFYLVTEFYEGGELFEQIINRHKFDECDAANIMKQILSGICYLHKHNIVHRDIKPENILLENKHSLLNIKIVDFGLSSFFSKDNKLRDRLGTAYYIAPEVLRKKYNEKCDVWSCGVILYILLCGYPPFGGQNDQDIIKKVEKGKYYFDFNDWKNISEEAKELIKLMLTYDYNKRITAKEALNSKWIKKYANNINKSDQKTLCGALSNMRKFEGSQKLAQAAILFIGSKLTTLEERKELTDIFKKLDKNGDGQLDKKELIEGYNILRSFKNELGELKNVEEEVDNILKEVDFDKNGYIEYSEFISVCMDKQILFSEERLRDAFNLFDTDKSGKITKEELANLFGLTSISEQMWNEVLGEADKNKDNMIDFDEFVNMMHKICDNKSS

[12] = liver-stage malaria parasite growth inhibition, primary screen, cell-based, HepG2, luciferase luminescence, HepG2 viability (AID 624349; in the data active means parasite load remaining mostly below about 12%, no sharp cut-off; inactive means mostly above about 10%;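 further: 100% = mean of DMSO negative control wells on the same plate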); conditions: P. berghei liver stage in HepG2, luciferase luminescence, concentration not given here; parasite load remaining: stronger effect = lower value; viability: measured here: HepG2 viability without parasites
[13] = tested on: Neuropilin-2 / VEGF-C interaction (human); assay: inhibitors of NRP2–VEGF-C binding, biochemical, microplate binding format, z-score (AID 743281; call rule not given here); conditions: microplate NRP2/VEGF-C binding assay; stronger effect = lower value
[14] = modulation of C. elegans fzo-1 (AID 1259413; call rule not given here;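 further: fzo-1 mutant C. elegans worms in liquid wells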); conditions: C. elegans fzo-1 modulator screen, mean read-out; stronger effect = higher value
[15] = differential killing of epithelial or mesenchymal cells, primary screen, imaging, PC-3E GFP, TEM4-18 mCherry, co-culture (AID 1345086;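 active means compounds killing one labelled cell type while sparing the other, by normalised counts and ratio limits, not self-fluorescent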;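 on all read-outs here: cells exposed to compound for 72 h before imaging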;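 on red/green cell ratio (normalised): normalised mesenchymal count divided by normalised epithelial count so high means epithelial killing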); conditions: imaging cell counts, at 1 µM; for red/green cell ratio (normalised): actives lie on both sides
[16] = sensitizers of A549 cells to miR-34 induction, primary screen, imaging, A549 dox-inducible miR-34, nuclei and caspase counts (AID 1347080;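 active means compounds whose cell count with miR-34 switched on is under 0.7 times the count with it off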); conditions: A549 miR-34 inducible, Hoechst nuclei count, 48 h
[17] = Cy5 fluorescence interference with SSB-bound oligo, artefact control for HCV NS3 helicase inhibitor project, biochemical, NIH Clinical Collection, E. coli SSB (AID 743268; call rule not given here)
[18] = tested on: Hepatitis C virus NS3 helicase; assay: HCV NS3 helicase inhibitors, primary screen, biochemical, fluorescence polarization, NIH Clinical Collection (AID 743270; call rule not given here); conditions: NS3 helicase binding to Cy5-dT15 DNA, stronger effect = higher value, concentration not given here
[19] = molecular target: Single-stranded DNA-binding protein (Escherichia coli (strain K12)) (UniProt P0AGE0); assay: E. coli SSB displacement from DNA, counter-screen for HCV NS3 helicase inhibitor project, biochemical, fluorescence polarization, NIH Clinical Collection (AID 743271; in the data active means inhibition above about 28%); conditions: stronger effect = higher value, concentration not given here
[20] = fluorescence interference in NS3h assay format, artefact control for HCV NS3 helicase inhibitor project, biochemical, NIH Clinical Collection (AID 743272; call rule not given here;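 further: HCV NS3 helicase with a Cy5 labelled single stranded DNA probe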); conditions: fluorescence interference counterscreen, stronger effect = lower value
[21] = measured here: epithelial PC-3E GFP cell survival
[22] = measured here: mesenchymal TEM4-18 mCherry cell survival

Cc1csc2sc(C=C(C#N)C#N)c(C)c12
inactive: log fold change Tl+ flux [1] 0.0324 | log fold change Tl+ flux [2] -0.023 | log fold change Tl+ flux [3] 0.0231 | log fold change Tl+ flux [4] 0.00092 | log fold change Tl+ flux [5] 0.0126 | log fold change Tl+ flux [6] 0.0225 | log fold change Tl+ flux [7] 0.0369 | log fold change Tl+ flux [8] 0.00343 | log fold change Tl+ flux [9] 0.00359 | log fold change Tl+ flux [10] 0.0163

O=C(/C=C/c1ccc(Cl)c(Cl)c1)N1CCC(CN2CCC(c3c[nH]c4cc(C(F)(F)F)ccc34)CC2)CC1
inactive: outcome [11]

O=c1c2ccccc2[nH]c(=S)n1-c1ccccc1
inactive: log fold change Tl+ flux [1] -0.0122 | log fold change Tl+ flux [2] 0.0064 | log fold change Tl+ flux [3] 0.0408 | log fold change Tl+ flux [4] 0.0104 | log fold change Tl+ flux [5] 0.0486 | log fold change Tl+ flux [6] -0.0195 | log fold change Tl+ flux [7] 0.0238 | log fold change Tl+ flux [8] -0.000731 | log fold change Tl+ flux [9] 0.00834 | log fold change Tl+ flux [10] -0.0521

CC(C)CNCc1ccc(-c2cccc(CN(C(=O)CCC3CCCC3)C3CCN(Cc4ccccc4)CC3)c2)cc1
inactive: outcome [11]

CCOC(=O)c1cncn1[C@H](C)c1ccccc1
9210: cell count ([16]; measured here: total cells with miR-34 induction, stronger effect = lower value)
0.93: normalised cell number [15, 22]
0.95: normalised cell number [15, 21]
inactive: parasite load remaining [12] 110% | z-score [13] 0.0538 | mean signal [14] 274 | red/green cell ratio (normalised) [15] 0.98 | fold change ([16]; stronger effect = lower value) 0.964 | log fold change Tl+ flux [1] -0.0483 | log fold change Tl+ flux [2] -0.0564 | log fold change Tl+ flux [3] -0.0261 | log fold change Tl+ flux [4] -0.0155 | log fold change Tl+ flux [5] 0.0279 | log fold change Tl+ flux [6] 0.000434 | log fold change Tl+ flux [7] 0.000109 | log fold change Tl+ flux [8] 0.0419 | log fold change Tl+ flux [9] 0.0313 | log fold change Tl+ flux [10] 0.023
75.6%: viability [12]
0.785: fold change ([16]; measured here: relative caspase fold change +Dox/-Dox)
9560: cell count ([16]; measured here: total cells without miR-34 induction)

CN1CC=C(c2c[nH]c3ccc(C(=O)c4nccs4)cc23)CC1
inactive: outcome [11]

O=C(NC1CCC(CN2CCC(c3c[nH]c4ccccc34)CC2)CC1)c1cc(-c2ccccc2Cl)n(-c2cccc(Cl)c2)n1 (stereo not given)
inactive: outcome [11]

CS(=O)(=O)Nc1ccc2c(C3CCN(CC4CCN(C(=O)/C=C/c5ccc(Cl)c(Cl)c5)CC4)CC3)c[nH]c2c1
inactive: outcome [11]

O=C(/C=C/c1ccc(F)c(C(F)(F)F)c1)N1CCC(CN2CCC(c3c[nH]c4ccccc34)CC2)CC1
inactive: outcome [11]

NC(N)=NC(=O)Nc1ccc([N+](=O)[O-])c(Cl)c1
inactive: outcome [11]

CCCCCCC(CC)c1cc(O)c2c(c1)OC(C)(C)c1ccncc1-2 (stereo not given)
inactive: outcome [11]

CC(O)(CS(=O)(=O)c1ccc(F)cc1)C(=O)Nc1ccc(C#N)c(C(F)(F)F)c1 (stereo not given)
0.84: normalised cell number [15, 22]
active: log fold change Tl+ flux [7] 0.266 | log fold change Tl+ flux [8] 0.179
inactive: parasite load remaining [12] 85.6% and 26.5% | fluorescence ratio [17] 1 | inhibition [18] 0.4% | inhibition [19] -0.87% | fluorescence ratio [20] 0.95 | z-score [13] 0.117 | mean signal [14] 225 | red/green cell ratio (normalised) [15] 1.31 | log fold change Tl+ flux [1] -0.0003 | log fold change Tl+ flux [2] 0.0749 | log fold change Tl+ flux [3] -0.0358 | log fold change Tl+ flux [4] -0.0644 | log fold change Tl+ flux [5] 0.0529 | log fold change Tl+ flux [6] -0.0123 | log fold change Tl+ flux [9] 0.0752 | log fold change Tl+ flux [10] -0.00212
0.64: normalised cell number [15, 21]
71.8% and 108%: viability [12]
